Consider 33 compounds from PubChem BioAssay (NCATS).

Results filed as inconclusive are left out. Where a call stands in place of a potency, no number is given. The source made the active and inactive calls. Calls come from the whole dose curve; as a rule, active = well fitted cell-killing curve with a large enough effect; inconclusive = small, poorly fitted or top-dose-only effect, or effect the other way; inactive = flat fitted curve, though single readings scatter.
Potency is the fitted concentration of half-maximal effect.

One test relates to Es-2. The test can be described thus: Primary qHTS to identify gynecologic anti-cancer compounds using libraries of approved drugs and bioactive compounds (AID 1345084). Note: nearly all actives have a fitted effect of over 55% in size. The following applies: Gynecologic cancer cell panel viability, ATPlite luminescence, 48 h; series mostly up to 57.5 µM. The procedure, abridged:
(§1)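 48 h compound exposure at 37 C, 5% CO2; five-point qHTS. ATPlite luminescence readout of cell ATP.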
On the technique in general: qHTS replaces the single test concentration by a dilution series.
As for `CN(C)C(=N)N=C(N)N`, the Potency result is “inactive”.

As for `CC12CC3CC(C)(C1)CC(N)(C3)C2`, the Potency entry was “inactive”.

Consider `Clc1ccc2c(c1)C(N1CCNCC1)=Nc1ccccc1O2`, for which the Potency entry is “inactive”.

On to `CCOC(=O)Nc1ccc(NCc2ccc(F)cc2)nc1N`, for which the Potency entry was “inactive”.

In the case of `NCCCCCC(=O)O`, the Potency result is “inactive”.

For the compound `O=C(c1ccc(OCCN2CCCCC2)cc1)c1c(-c2ccc(O)cc2)sc2cc(O)ccc12`, the Potency entry is “inactive”.

In the case of `C[C@H]1c2cccc(O)c2C(O)=C2C(=O)[C@]3(O)C(O)=C(C(N)=O)C(=O)[C@@H](N(C)C)[C@@H]3[C@@H](O)[C@@H]21`, the Potency entry was “inactive”.

As for `Cn1c(=O)c2c(ncn2C)n(C)c1=O`, the Potency entry was “inactive”.

On to `CS(=O)(=O)Nc1ccc([N+](=O)[O-])cc1Oc1ccccc1`, for which the Potency entry is “inactive”.

For the compound `Cn1cnc2c1c(=O)[nH]c(=O)n2C`, the Potency result is “inactive”.

As for `CC(C)C(=O)Nc1ccc([N+](=O)[O-])c(C(F)(F)F)c1`, the Potency entry is “inactive”.

For the compound `O=c1c(O)c(-c2ccc(O)c(O)c2)oc2cc(O)cc(O)c12`, the Potency result was “inactive”.

As to `CN(C)c1nc(N(C)C)nc(N(C)C)n1`, the Potency entry was “inactive”.

With `CC(C(=O)O)c1cccc(C(=O)c2ccccc2)c1` (stereo unspecified), the Potency entry is “inactive”.

With `CCCNCC(O)COc1ccccc1C(=O)CCc1ccccc1` (stereo unspecified), the Potency result is “inactive”.

Regarding `Clc1ccc(C(c2ccccc2Cl)C(Cl)Cl)cc1` (stereo unspecified), the Potency entry is “inactive”.

For the compound `Nc1ccn([C@H]2CC[C@@H](CO)O2)c(=O)n1`, the Potency entry was “inactive”.

`NS(=O)(=O)c1cc2c(cc1Cl)NCNS2(=O)=O`: the Potency result is “inactive”.

For the compound `Nc1nc2c(ncn2COC(CO)CO)c(=O)[nH]1`, the Potency result was “inactive”.

Consider `NC(=O)NO`, for which the Potency entry was “inactive”.

As to `CC(C)NCC(O)COc1ccc(CCOCC2CC2)cc1` (stereo unspecified), the Potency result is “inactive”.

Consider `COc1ccc(CCN(C)CCCC(C#N)(c2ccc(OC)c(OC)c2)C(C)C)cc1OC` (stereo unspecified), for which the Potency result is “inactive”.

In the case of `C[C@@H]1CC(=O)NN=C1c1ccc(NN=C(C#N)C#N)cc1`, the Potency result was “inactive”.

In the case of `CS(=O)(=O)CCNCc1ccc(-c2ccc3ncnc(Nc4ccc(OCc5cccc(F)c5)c(Cl)c4)c3c2)o1`, the Potency entry is “inactive”.

Turning to `COc1nc(C)nc(Cl)c1NC1=NCCN1`, the Potency result was “inactive”.

For `Cc1ccc(-c2cc(C(F)(F)F)nn2-c2ccc(S(N)(=O)=O)cc2)cc1`, the Potency result was “inactive”.

On to `O=C1N(c2ccccc2)c2ccccc2C1(Cc1ccncc1)Cc1ccncc1`, for which the Potency is 1 µM (active).

In the case of `CN1C(C(=O)Nc2ccccn2)=C(O)c2ccccc2S1(=O)=O`, the Potency result is “inactive”.

Turning to `Cc1cnc(C(=O)NCCc2ccc(S(=O)(=O)NC(=O)NC3CCCCC3)cc2)cn1`, the Potency entry was “inactive”.

Take `CCc1cccc2c3c([nH]c12)C(CC)(CC(=O)O)OCC3` (stereo unspecified): the Potency result is “inactive”.

In the case of `O=C1Cc2cc(CCN3CCN(c4nsc5ccccc45)CC3)c(Cl)cc2N1`, the Potency result is “inactive”.

As for `Cc1cn([C@H]2C=C[C@@H](CO)O2)c(=O)[nH]c1=O`, the Potency result is “inactive”.

`CC(C)(C)C(=O)Oc1ccc(S(=O)(=O)Nc2ccccc2C(=O)NCC(=O)O)cc1`: the Potency result is “inactive”.

Another test deals with HeLa. Described as above. The following applies: Gynecologic cancer cell panel viability, ATPlite luminescence, 48 h; series mostly up to 57.5 µM. In outline: as §1
For `CN(C)C(=N)N=C(N)N`, the Potency result is “inactive”.

Take `CC12CC3CC(C)(C1)CC(N)(C3)C2`: the Potency entry was “inactive”.

`Clc1ccc2c(c1)C(N1CCNCC1)=Nc1ccccc1O2`: the Potency result was “inactive”.

As to `CCOC(=O)Nc1ccc(NCc2ccc(F)cc2)nc1N`, the Potency entry is “inactive”.

On to `NCCCCCC(=O)O`, for which the Potency entry was “inactive”.

Take `O=C(c1ccc(OCCN2CCCCC2)cc1)c1c(-c2ccc(O)cc2)sc2cc(O)ccc12`: the Potency result is “inactive”.

`C[C@H]1c2cccc(O)c2C(O)=C2C(=O)[C@]3(O)C(O)=C(C(N)=O)C(=O)[C@@H](N(C)C)[C@@H]3[C@@H](O)[C@@H]21`: the Potency result is “inactive”.

As to `Cn1c(=O)c2c(ncn2C)n(C)c1=O`, the Potency entry is “inactive”.

Take `CS(=O)(=O)Nc1ccc([N+](=O)[O-])cc1Oc1ccccc1`: the Potency entry is “inactive”.

With `Cn1cnc2c1c(=O)[nH]c(=O)n2C`, the Potency result was “inactive”.

In the case of `CC(C)C(=O)Nc1ccc([N+](=O)[O-])c(C(F)(F)F)c1`, the Potency result is “inactive”.

As to `O=c1c(O)c(-c2ccc(O)c(O)c2)oc2cc(O)cc(O)c12`, the Potency is 15.8 µM (active).

As for `CN(C)c1nc(N(C)C)nc(N(C)C)n1`, the Potency result was “inactive”.

`CC(C(=O)O)c1cccc(C(=O)c2ccccc2)c1` (stereo unspecified): the Potency entry was “inactive”.

For the compound `CCCNCC(O)COc1ccccc1C(=O)CCc1ccccc1` (stereo unspecified), the Potency result was “inactive”.

Regarding `Clc1ccc(C(c2ccccc2Cl)C(Cl)Cl)cc1` (stereo unspecified), the Potency entry is “inactive”.

For `Nc1ccn([C@H]2CC[C@@H](CO)O2)c(=O)n1`, the Potency entry was “inactive”.

Consider `NS(=O)(=O)c1cc2c(cc1Cl)NCNS2(=O)=O`, for which the Potency result was “inactive”.

Take `Nc1nc2c(ncn2COC(CO)CO)c(=O)[nH]1`: the Potency entry was “inactive”.

With `NC(=O)NO`, the Potency result is “inactive”.

For `CC(C)NCC(O)COc1ccc(CCOCC2CC2)cc1` (stereo unspecified), the Potency result was “inactive”.

Turning to `COc1ccc(CCN(C)CCCC(C#N)(c2ccc(OC)c(OC)c2)C(C)C)cc1OC` (stereo unspecified), the Potency result is “inactive”.

In the case of `C[C@@H]1CC(=O)NN=C1c1ccc(NN=C(C#N)C#N)cc1`, the Potency result is “inactive”.

Consider `CS(=O)(=O)CCNCc1ccc(-c2ccc3ncnc(Nc4ccc(OCc5cccc(F)c5)c(Cl)c4)c3c2)o1`, for which the Potency entry was “inactive”.

Turning to `COc1nc(C)nc(Cl)c1NC1=NCCN1`, the Potency entry was “inactive”.

Turning to `Cc1ccc(-c2cc(C(F)(F)F)nn2-c2ccc(S(N)(=O)=O)cc2)cc1`, the Potency entry was “inactive”.

For `O=C1N(c2ccccc2)c2ccccc2C1(Cc1ccncc1)Cc1ccncc1`, the Potency entry was “inactive”.

With `CN1C(C(=O)Nc2ccccn2)=C(O)c2ccccc2S1(=O)=O`, the Potency result was “inactive”.

`Cc1cnc(C(=O)NCCc2ccc(S(=O)(=O)NC(=O)NC3CCCCC3)cc2)cn1`: the Potency entry was “inactive”.

With `CCc1cccc2c3c([nH]c12)C(CC)(CC(=O)O)OCC3` (stereo unspecified), the Potency result is “inactive”.

As to `O=C1Cc2cc(CCN3CCN(c4nsc5ccccc45)CC3)c(Cl)cc2N1`, the Potency entry was “inactive”.

In the case of `Cc1cn([C@H]2C=C[C@@H](CO)O2)c(=O)[nH]c1=O`, the Potency entry is “inactive”.

As to `CC(C)(C)C(=O)Oc1ccc(S(=O)(=O)Nc2ccccc2C(=O)NCC(=O)O)cc1`, the Potency entry is “inactive”.
